In PubChem BioAssay (NCATS):
Inconclusive results are not listed. A call without a number means that no potency is given here. Calls of active or inactive are those of the source. Calls follow the shape of the dose curve; as a rule, active = well fitted curve in the direction sought with a large enough effect; inconclusive = small, poorly fitted or top-dose-only effect, or another doubt; inactive = no such curve, though single readings can be large; an effect the other way counts as inactive or inconclusive.

Assays:
[1] = Primary qHTS for inhibitors of nuclear receptor binding SET domain protein 2 (NSD2) in an isogenic RCH-ACV NSD2 p.E1099K mutant (9B) (AID 1645876)
[2] = Primary qHTS for inhibitors of nuclear receptor binding SET domain protein 2 (NSD2) in an RCH-ACV wild type WT cells (2C) (AID 1645877); also: potency is read from the fitted curve at half-maximal effect
Also: nearly all actives have a fitted effect of over 70% in size.

Compound	Potency [1]	Potency [2]
CC1CCCC2OC2C(=O)c2c(O)cc(O)cc2CC(=O)O1 (configuration not stated)	inactive	
CO[C@@]12CC3[C@@H]([C@@H](O)[C@@H](OC(C)=O)C4[C@](C)(COC(C)=O)CCC[C@]34C)[C@@H](C)C1=CC(=O)O2 (some centres not stated)	inactive	inactive
CC(CCC1C(C(=O)O)=CC(=O)CC1(C)C)O[C@@H]1O[C@H](CO)[C@@H](O)[C@H](O)[C@H]1O (some centres not stated)	inactive	inactive
C=C1CCC2(OC1)OC1CC3C4CC=C5CC(O)CC(O[C@@H]6OC[C@@H](O)[C@H](O)[C@H]6O)C5(C)C4CCC3(C)C1(O)C2C (some centres not stated)	inactive	inactive
COC(=O)[C@@]1(O)C=CC[C@@H]2[C@@]3(C)C[C@@H](c4ccoc4)OC(=O)[C@H]3CC[C@]21C	inactive	inactive
CC1=C2C(=O)O[C@@H](c3ccoc3)[C@]2(C)CCC1	inactive	inactive
C=CC1(C)CC(OC(=O)C(=C)C(O)COC(C)=O)C(C(=C)C(=O)OC)C(O)C1C(=C)CO (configuration not stated)	inactive	
COC(=O)[C@@H]1C2CC3c4[nH]c5ccccc5c4CCN3CC2CC[C@@H]1O (some centres not stated)	inactive	inactive
CC1=C2C=C(CO)C(CO)CCC2(C)CCC1=O (configuration not stated)	inactive	inactive
CC1(C)CC[C@]2(C(=O)O)CC[C@]3(C)C(=CCC4[C@@]5(C)C[C@@H](O)[C@H](O)C(C)(C)C5CC[C@]43C)[C@@H]2[C@@H]1O (some centres not stated)	inactive	inactive
C=CCc1ccc(O[C@@H]2O[C@H](CO)[C@@H](O)[C@H](O)[C@H]2O)c(OC)c1	inactive	inactive
NCc1ccc(OCCCc2sc(-c3ccc4c(c3)/C(=N/Nc3nc5ccccc5s3)CCC4)nc2C(=O)O)cc1	inactive	5.15 µM (active)
